Laboratory results from PubChem BioAssay (NCI).
This is part of a sample that, as a whole, favours compounds with a hit. Of some 83,000 tested, about 20% had one in any assay.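 Activity criterion: percent growth below 10, measured after cells in 96-well plates were exposed to a single compound concentration for 48 hours.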 Values without a mark were called inactive. Activity calls are given as the source filed them.

Columns and labels:
Test in all cases: NCI-60 one-dose screen, 48 h (100 = growth as untreated, 0 = no growth, -100 = all killed)
Conditions in all cases: 10 µM unless noted
HT29 colon = test system: HT29 colon
SNB-75 CNS = test system: SNB-75 CNS
SNB-19 CNS = test system: SNB-19 CNS
U251 CNS = test system: U251 CNS
SK-MEL-5 melanoma = test system: SK-MEL-5 melanoma
UACC-62 melanoma = test system: UACC-62 melanoma
SK-MEL-28 melanoma = test system: SK-MEL-28 melanoma
SK-MEL-2 melanoma = test system: SK-MEL-2 melanoma
LOX IMVI melanoma = test system: LOX IMVI melanoma
PC-3 prostate = test system: PC-3 prostate

SMILES | growth (HT29 colon) | growth (SNB-75 CNS) | growth (SNB-19 CNS) | growth (U251 CNS) | growth (SK-MEL-5 melanoma) | growth (UACC-62 melanoma) | growth (SK-MEL-28 melanoma) | growth (SK-MEL-2 melanoma) | growth (LOX IMVI melanoma) | growth (PC-3 prostate)
Nc1ccc2c(c1)/C(=N/O)c1cc([N+](=O)[O-])ccc1-2 | 88.7% | 64.1% | 81.4% | 66.7% | 80.9% | 73.1% | 102% | 96.9% | – | –
O=C(CSc1nnc(Nc2ccccc2)s1)NCCc1ccc(F)cc1 | 105% | 119% | 100% | 105% | 97.2% | 90% | 134% | 66.2% | – | –
COc1cc2c(cc1OCCCCCn1c(-c3ccc(OCc4ccccc4)cc3)nc3cc(N4CCOCC4)ccc31)N=C[C@@H]1CCCN1C2=O | -13.7% (active) | 12.1% | 34.7% | -24.4% (active) | -66.7% (active) | -76.5% (active) | -19% (active) | -40% (active) | – | –
Cc1cc(C)n(C(=O)c2nn(-c3ccc(Cl)cc3)cc2O)n1 | 97.7% | 29.8% | 26.3% | 19.4% | 79.3% | 52.9% | 71.7% | 88.3% | 41.4% | –
CC(=O)n1c2ccccc2c2ccccc21 | 105% | 97.6% | 113% | 104% | 108% | 114% | 107% | 123% | – | –
CCn1c2ccccc2c2ccc(C(C)=O)cc21 | 95.9% | 94.9% | 106% | 101% | 94.4% | 97.9% | 106% | 112% | – | –
CN(C)CCCN1c2nc3ccccc3cc2Sc2cc3ccccc3nc21 | -88.6% (active) | 9.61% (active) | -56.1% (active) | -84% (active) | -75.9% (active) | -91.3% (active) | -92.9% (active) | 13% | – | –
O=C(Nc1cccc2ccccc12)c1cc2c(cc1Br)OCO2 | 101% | 57.4% | 86.7% | 103% | 99.2% | 85.5% | 119% | 130% | 91% | –
OCc1nnn(-c2ccccc2)c1CO | 103% | 94.8% | 115% | 104% | 107% | 101% | 128% | 113% | 100% | –
NC(=Nc1ccccc1)SCCCCSC(N)=Nc1ccccc1 | 94.8% | 68% | 99.3% | 72.4% | 93.7% | 66.5% | 96.7% | 98.5% | – | –
Cc1cc2c(cc1[N+](=O)[O-])NC(CNC(C)C)CC2 (stereo not given) | 88.8% | 67.7% | 87% | 99.2% | 96.8% | 98.7% | 114% | 112% | – | –
Fc1ccc([C@@H]2CCNC[C@H]2COc2ccc3c(c2)OCO3)cc1 | 14.9% | 57.6% | 80.2% | 70.3% | – | 57.5% | 94.4% | 83.8% | 42.9% | –
Cc1cc(C)n2nc(SCC(=O)Nc3sc4c(c3C(N)=O)CCC4)nc2n1 | 123% | 115% | 102% | 99.3% | 99% | 80.5% | 137% | 65% | 105% | –
O=C(Nc1ccccc1Cl)c1cnc2ccc(C3CCNCC3)cn12 | 18% | -6.82% (active) | 84.6% | 88.4% | 90.6% | 93.6% | 102% | 92.4% | – | –
Cc1ccc(NC(=O)Nc2ccc(-c3cccnc3)cc2N2CCC(CO)CC2)cc1 | 5.68% (active) | 15.3% | – | 11.3% | -46.1% (active) | 4.73% (active) | 9.36% (active) | 33.7% | 33.3% | 51.8%
COc1ccc2c(c1)C(=O)c1c-2c(OCCN(C)C)nc2cc(OC)ccc12 | -43.6% (active) | 31.6% | – | -68.7% (active) | -48.6% (active) | 7.14% (active) | 29.7% | 30.9% | -89.2% (active) | 10.1%
COc1ccc(C(=O)Nc2nc(-c3ccc(Cl)cc3)cs2)cc1 | 114% | 98.7% | 104% | – | 98.9% | 102% | 101% | – | – | 98.3%
O=C(Nc1ccc(Cl)cc1)Nc1ccc(Oc2nncc3ccccc23)cc1 | 0.517% (active) | -3.13% (active) | – | -31.1% (active) | -43.3% (active) | -14.3% (active) | -31.6% (active) | 12.4% | -77.3% (active) | -29% (active)
Nc1ccc(C2=Nc3cccc4cccc(c34)S2)cc1 | 98.5% | 71.4% | – | 91.8% | 88.9% | 79.8% | 111% | 87.5% | 91.8% | 71.6%
COc1ccc2c(c1)C(=O)c1c-2c(=O)n(CCCCCCC(=O)NO)c2ccccc12 | 3.51% (active) | 29.7% | – | -58.8% (active) | -85.7% (active) | -55.5% (active) | -18% (active) | 10.4% | -82% (active) | -8.27% (active)
CC(C)COCC(CN(Cc1ccccc1)c1ccccc1)N1CCCC1 (stereo not given) | -24.5% (active) | 72.5% | 79.1% | – | 51.4% | 81.1% | 84.9% | 77.2% | 47.5% | 41.9%
c1ccc(-c2nnc(Nc3nnc(-c4ccccc4)s3)s2)cc1 | 106% | 93.4% | 111% | – | 100% | 103% | 112% | – | – | 97.7%
Cc1nnc(Nc2ccc(NC(=O)Nc3ccc(Cl)cc3)cc2)c2ccccc12 | 2.24% (active) | 68.1% | – | 5.4% (active) | 52.3% | -34.4% (active) | -11.9% (active) | 44% | -27.3% (active) | 22.8%
CN1CCN(CC(=O)Nc2nc3c(s2)Nc2cc(Cl)c(Cl)cc2NC3=O)CC1 | 99.1% | 96.3% | 104% | 95% | – | 109% | 111% | – | – | –
Nc1ccc(C2=NN(c3ccccc3)C(c3ccc(Cl)cc3)C2)cc1 (stereo not given) | 19.5% | 72.8% | 78.1% | – | – | 89.5% | 105% | – | – | 80.9%
COc1ccc2nc3cc(Cl)ccc3c(N3CCN(c4ccnc(Nc5ccc(F)cc5)n4)CC3)c2c1 | 83.3% | 69.1% | 82.4% | – | – | 77.4% | 104% | – | – | 67.3%
O=[N+]([O-])c1ccc(N/N=C\c2ccccc2[N+](=O)[O-])nc1 | 104% | 103% | 99.4% | – | 105% | 96.7% | 110% | 95.6% | 105% | 99.7%
CCCC[N+](CCCC)=c1ccc2nc3c(C)cc(N(CC)CC)cc3sc-2c1 | -68.6% (active) | -0.166% (active) | – | -11.3% (active) | -96.9% (active) | -35.7% (active) | -2.53% (active) | -51% (active) | -70.4% (active) | -13.9% (active)
CC(C)C(=O)Cc1cnccn1 | 108% | 102% | 102% | – | 109% | 98.1% | 116% | 109% | 97% | 102%
C[C@]12CC[C@@H]3c4ccc(O)cc4CC[C@H]3[C@@H]1CC[C@@H]2NS(=O)(=O)c1cccc(Br)c1 | 61.6% | 72.7% | 95.2% | – | 61.3% | 70% | 88.3% | – | – | 38.7%
